In the GenesisPotency data set:
Hit rate of the full screen: of about 290,000 compounds, about 3,000 (1%) were called active. Rule as the data show it: active = inhibition mostly above about 36% (no sharp cut-off); inactive = mostly below about 34%. The entries come from a sample that favours actives as a whole.

The molecules below were run against T1, Nucleotide-binding oligomerization domain-containing protein 1, Homo sapiens (UniProt Q9Y239) (assay: NOD1 signaling inhibitors, primary screen, cell-based, luminescence, uHTS (AID 1578)).
T1 sequence (whole entry): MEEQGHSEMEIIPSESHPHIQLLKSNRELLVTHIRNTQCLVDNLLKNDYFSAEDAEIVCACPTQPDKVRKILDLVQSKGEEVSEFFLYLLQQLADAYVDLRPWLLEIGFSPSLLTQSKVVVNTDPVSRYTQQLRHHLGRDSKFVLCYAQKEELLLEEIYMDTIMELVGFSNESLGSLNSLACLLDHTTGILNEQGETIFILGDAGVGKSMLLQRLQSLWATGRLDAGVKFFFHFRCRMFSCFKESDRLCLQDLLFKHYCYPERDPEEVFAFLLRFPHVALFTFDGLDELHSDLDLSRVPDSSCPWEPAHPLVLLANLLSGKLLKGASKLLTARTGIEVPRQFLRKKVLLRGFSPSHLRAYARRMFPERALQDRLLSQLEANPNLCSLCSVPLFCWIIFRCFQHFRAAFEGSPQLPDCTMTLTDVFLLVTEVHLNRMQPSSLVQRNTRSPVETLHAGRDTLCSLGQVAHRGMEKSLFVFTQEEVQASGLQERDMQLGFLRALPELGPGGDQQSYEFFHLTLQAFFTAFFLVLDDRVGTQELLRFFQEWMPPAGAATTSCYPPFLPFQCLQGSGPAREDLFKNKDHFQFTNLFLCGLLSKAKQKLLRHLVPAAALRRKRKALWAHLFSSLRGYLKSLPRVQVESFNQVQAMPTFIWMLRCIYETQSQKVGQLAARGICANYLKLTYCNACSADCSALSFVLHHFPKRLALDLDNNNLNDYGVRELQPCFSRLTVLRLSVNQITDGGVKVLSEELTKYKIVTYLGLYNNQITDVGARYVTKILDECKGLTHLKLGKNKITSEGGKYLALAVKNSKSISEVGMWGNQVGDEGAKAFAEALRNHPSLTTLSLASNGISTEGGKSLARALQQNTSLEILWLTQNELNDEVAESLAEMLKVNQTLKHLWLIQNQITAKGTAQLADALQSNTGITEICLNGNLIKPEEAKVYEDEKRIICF

Row | SMILES | outcome
1 | COc1ccc(-c2cc(-c3ccccc3)[n+](C)c(-c3ccccc3)c2)cc1.[O-][Cl+3]([O-])([O-])[O-] | active
2 | CCCCN=C[C@]12CCC(O)CC1(O)CCC1[C@@H]2CC[C@]2(C)[C@H](C3C=CC(=O)O3)CCC12O (some centres undefined) | active
3 | NC(=O)c1cn(C2OC(CO)C(O)C2O)c2ncnc(N)c12.O (centres undefined) | active
4 | C=C1C(=O)O[C@H]2C[C@@H](C)[C@@H]3C=CC(=O)[C@@]3(C)C[C@H]12 | active
5 | CC(C)[C@H]1C(=O)O[C@H](C(C)C)C(=O)N(C)[C@@H](C(C)C)C(=O)O[C@H](C(C)C)C(=O)N(C)[C@@H](C(C)C)C(=O)O[C@H](C(C)C)C(=O)N1C | active
6 | C[C@@H]1O[C@@H](O[C@H]2C[C@@H](O)[C@]3(CO)[C@H]4[C@H](O)C[C@]5(C)[C@@H](C6=CC(=O)OC6)CC[C@]5(O)[C@@H]4CC[C@]3(O)C2)[C@H](O)[C@H](O)[C@H]1O | active
7 | O=Cc1cn(Cc2cccc([N+](=O)[O-])c2)c2ccccc12 | active
8 | CC(=O)c1c(C)n(C2CCCCC2)c2ccc(O)cc12 | active
9 | CC[C@@]1(O)C(=O)OCc2c1cc1n(c2=O)Cc2cc3ccccc3nc2-1 | active
10 | Cc1nn(C(C)(C)C)c(C)c1/C=N/OC(=O)Nc1ccc(Cl)cc1 | active
11 | CCCCCn1c(=O)c(C(=O)Nc2cnccn2)c(O)c2ccccc21 | active
12 | CCOc1ccc(-c2c(C)n(-c3ccc(OCC)cc3)c3[n+]2CCCCC3)cc1.[O-][Cl+3]([O-])([O-])[O-] | active
13 | CC1=CC(=Cc2sc3ccccc3[n+]2C)C=C(C)O1.[O-][Cl+3]([O-])([O-])[O-] | active
14 | C[C@H]1CCC[C@@H](O)CCC/C=C/c2cc(O)cc(O)c2C(=O)O1 | active
15 | C=C1C(=O)O[C@@H]2C[C@@H](C)[C@@H]3C4OC4C(=O)[C@@]3(C)[C@@H](O)[C@H]12 (some centres undefined) | active
16 | O=c1c2ccccc2nc(/C=C/c2ccccc2O)n1-c1ccccc1O | active
17 | COc1ccc(-[n+]2c(-c3ccccc3)cc(-c3ccc(C)cc3)cc2-c2ccccc2)cc1.[O-][Cl+3]([O-])([O-])[O-] | active

Row | SMILES | outcome
18 | CC(C)(C)c1ccc(CSc2cnn(C(C)(C)C)c(=O)c2Cl)cc1 | active
19 | Cc1nc2c(=O)n(C)c(=O)nc-2n(C)n1 | active
20 | C=C1C(=O)O[C@@H]2C[C@@H](C)[C@@H]3C=CC(=O)[C@@]3(C)[C@@H](OC(=O)CC(=O)O[C@H]3[C@@H]4C(=C)C(=O)O[C@@H]4C[C@@H](C)[C@@H]4C=CC(=O)[C@]43C)[C@H]12 | active
21 | COc1ccc(Oc2cc(NC(=O)c3nn(C)cc3[N+](=O)[O-])cc([N+](=O)[O-])c2)cc1 | active
22 | CCCCCCn1c(=O)c(C(=O)Nc2cnccn2)c(O)c2ccccc21 | active
23 | Cc1nn(C(C)(C)C)c(C)c1/C=N/OC(=O)Nc1ccc(Cl)c(Cl)c1 | active
24 | CC(=O)OC[C@]12CCC(C)=C[C@H]1O[C@@H]1[C@H](O)[C@@H](OC(C)=O)[C@@]2(C)[C@]12CO2 | active
25 | CCn1nc(-c2ccccc2)nc2c(=O)n(C)c(=O)nc1-2 | active
26 | CCn1nc(/C=C/c2ccccc2)nc2c(=O)n(C)c(=O)nc1-2 | active
27 | CCC(C)C(NC(=O)CCCNC(=O)CCC(=O)OC1O[C@H]2OC3(C)CC[C@H]4[C@H](C)CCC(C1C)C24OO3)C(=O)O (some centres undefined) | active
28 | CCC(C)NC(=O)CCC(=O)OC1O[C@H]2OC3(C)CC[C@H]4[C@H](C)CCC(C1C)C24OO3 (some centres undefined) | active
29 | CC(C)CC(NC(=O)CCCNC(=O)CCC(=O)OC1O[C@H]2OC3(C)CC[C@H]4[C@H](C)CCC(C1C)C24OO3)C(=O)O (some centres undefined) | active
30 | CCOc1ccc(-c2cc(C)[n+](CCN(CC)CC)c(-c3ccc(OCC)cc3)c2)cc1.[O-][Cl+3]([O-])([O-])[O-] | active
31 | Cc1cccc(-n2c(/C=C/c3ccc([N+](=O)[O-])o3)nc3ccccc3c2=O)c1 | active
32 | C[C@]12CCC3C(CCC4=CC(O)CC[C@@]43/C=N/O)C1(O)CCC2C1=CC(=O)OC1 (some centres undefined) | active
33 | O=c1c2ccccc2nc(/C=C/c2ccc([N+](=O)[O-])o2)n1-c1ccc(O)cc1 | active
34 | O=C(c1ccc(Cl)cc1)C1CCCN(Cc2cccc3ncccc23)C1 (centres undefined) | active
